The whole screen tested about 220,000 compounds, of which about 570 (0.26%) were called active. Shown is part of a subset that was picked to be rich in actives. Unmarked numbers belong to inactive results. No stated cut-off is given here; in the data, active means inhibition above about 29%; inactive means the rest.
Each molecule was assayed against Sphingosine 1-phosphate receptor 4 (Homo sapiens) (UniProt O95977) (assay: S1P4 receptor antagonists, primary screen, cell-based (AID 1510;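 further: 0% = wells stimulated with agonist and 100% = vehicle wells without agonist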)). Details: S1P4-expressing cells, antagonist mode, reporter read-out; at 4.98 µM; active compounds read high.
Chain of Sphingosine 1-phosphate receptor 4 (Homo sapiens) (O95977 whole entry, looked up): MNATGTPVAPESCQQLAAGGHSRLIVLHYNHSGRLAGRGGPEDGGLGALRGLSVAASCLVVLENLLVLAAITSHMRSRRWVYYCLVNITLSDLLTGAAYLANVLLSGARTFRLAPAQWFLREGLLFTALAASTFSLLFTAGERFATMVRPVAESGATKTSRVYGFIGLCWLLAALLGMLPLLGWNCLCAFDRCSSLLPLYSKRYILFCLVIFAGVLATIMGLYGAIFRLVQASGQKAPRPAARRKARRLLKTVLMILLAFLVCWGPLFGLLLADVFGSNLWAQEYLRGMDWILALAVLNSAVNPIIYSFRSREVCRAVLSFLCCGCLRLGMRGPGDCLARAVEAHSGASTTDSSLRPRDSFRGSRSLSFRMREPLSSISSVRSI

Row | Structure (SMILES) | inhibition
1 | O=C(NCCOc1ccccc1Cl)C(=O)Nc1ccccc1 | -2.25%
2 | Cc1cc(=O)n2[nH]c(-c3sccc3-n3c(C)ccc3C)cc2n1 | -27%
3 | Cc1cccc(C(=O)Nc2ccccc2C(=O)NCc2cccnc2)c1 | -7.4%
4 | O=C(Nc1ccc(Cl)cc1)Nc1ccc(C(=O)N2CCOCC2)cc1 | 6.4%
5 | O=C(CCN1C(=O)C2C3C=CC(C3)C2C1=O)Oc1ccc2ccccc2c1 (stereo unspecified) | 0.5%
6 | CC(=O)Nc1ccc(S(=O)(=O)N2CCN(c3ccc([N+](=O)[O-])c(NCCN4CCOCC4)c3)CC2)cc1 | -3.22%
7 | Cn1c(N)c(C(=O)COC(=O)c2cnc(Cl)c(Cl)c2)c(=O)n(C)c1=O | -6.76%
8 | COCC(=O)Nc1cc(C(=O)OC)cc(C(=O)OC)c1 | -10.1%
9 | CCCCCC(O)c1cccc(OCc2ccc3ccccc3n2)c1 (stereo unspecified) | -14.6%
10 | CCOc1ncccc1C(=O)N(CC)CC(=O)Nc1ccc(NC(C)=O)cc1 | -27.8%
11 | Cc1cc(NC(=O)CSCc2ccccc2C)no1 | -4.86%
12 | CCNC(=O)NNC(=O)C1CC(c2cccs2)=NO1 (stereo unspecified) | -2.29%
13 | CCc1c(C)nc2cc(-c3cccs3)[nH]n2c1=O | 48.1% (active)
14 | Cc1nc2ccccc2n1CC(=O)N/N=C/c1cccs1 | -34.3%
15 | Nc1nnc(SCC(=O)Nc2ccc3nc(SCC(=O)Nc4ccccc4)sc3c2)s1 | -10.8%
16 | COc1ccc(NC(=S)NCCNC(C)=O)cc1 | 4.01%
17 | O=C(/C=C/c1cccc([N+](=O)[O-])c1)NCCSCc1ccco1 | -14.7%
18 | Cc1cc(C(=O)CSc2nc(N)cc(=O)[nH]2)c(C)n1-c1cccc(F)c1 | -13.7%

Row | Structure (SMILES) | inhibition
19 | Cc1c(NC(=O)c2coc(=O)c(Br)c2)c(=O)n(-c2ccccc2)n1C | -7.02%
20 | Cc1[nH]c2ccccc2c1-c1ccc(Cl)nn1 | 2.48%
21 | CCC(C)(C)C1CCC(=NNC(=O)c2ccc(Br)o2)CC1 (stereo unspecified) | -7.44%
22 | COc1ccc(C[C@H]2CN3C(=NC[C@H]3C)N2CCNC(=O)CCC2CCCCC2)cc1 | -5.06%
23 | CCN(CC)S(=O)(=O)c1ccc(C)c(NC(=O)COc2ccc(Br)cc2Cl)c1 | -3.44%
24 | CC(=O)Oc1c(C(=O)c2nnc(C)o2)c(=O)n(Cc2ccccc2)c2ccccc12 | -3.21%
25 | Cc1ccc(COc2ccc(/C=N/NC(=O)CN3CCCCC3)cc2)cc1 | -8.97%
26 | COc1ccc(Cl)cc1CSc1ncn[nH]1 | -3.23%
27 | CCOc1ccc(S(=O)(=O)Nc2ccncc2)c(C)c1C | 8.19%
28 | O=C(CO/N=C/c1ccccc1O)NNC(=O)c1ccccc1Cl | -12.4%
29 | O=C(NNC(=S)Nc1ccc(Br)cc1Cl)c1ccco1 | -12.4%
30 | O=C(Nc1ccccc1)N1CCN(C2c3ccccc3-c3ccccc32)CC1 | -2.81%
31 | NC(=O)N/N=C\c1cccs1 | -18.6%
32 | O=c1c2cc(-c3ccccc3)sc2nc2n1N=C(c1cccs1)CS2 | -3.31%
33 | O=C(Nc1ccccc1Cl)c1ccc2nsnc2c1 | -7.15%
34 | Cc1nn(CC#N)c(=O)n1N(C)c1ncc(C(F)(F)F)cc1Cl | -4.17%
35 | CC(C(=O)NC1CCCC1)N(c1ccc(Oc2ccccc2)cc1)S(C)(=O)=O (stereo unspecified) | -5.41%
36 | O=C(Nc1ccccc1)OCc1cc(-c2ccc(Cl)cc2)on1 | -6.25%
